Structures are written as SMILES. Screen size: about 310,000 compounds; about 14,000 (4.5%) showed an effect of 50% or more. Effects have a minus sign here. For the sample, strong results were picked, then their nearest neighbours and some compounds at random.
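Note: peak tail current of the secondary pulse compared with the same well before compound.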

The target of the assay is human ether-à-go-go-related gene (hERG) potassium channel (human, UniProt Q12809). Kind of assay: primary screen, population patch clamp on CHO cells stably expressing hERG; higher = less effect of the substance.
human ether-à-go-go-related gene (hERG) potassium channel, sequence (Q12809 whole entry, looked up): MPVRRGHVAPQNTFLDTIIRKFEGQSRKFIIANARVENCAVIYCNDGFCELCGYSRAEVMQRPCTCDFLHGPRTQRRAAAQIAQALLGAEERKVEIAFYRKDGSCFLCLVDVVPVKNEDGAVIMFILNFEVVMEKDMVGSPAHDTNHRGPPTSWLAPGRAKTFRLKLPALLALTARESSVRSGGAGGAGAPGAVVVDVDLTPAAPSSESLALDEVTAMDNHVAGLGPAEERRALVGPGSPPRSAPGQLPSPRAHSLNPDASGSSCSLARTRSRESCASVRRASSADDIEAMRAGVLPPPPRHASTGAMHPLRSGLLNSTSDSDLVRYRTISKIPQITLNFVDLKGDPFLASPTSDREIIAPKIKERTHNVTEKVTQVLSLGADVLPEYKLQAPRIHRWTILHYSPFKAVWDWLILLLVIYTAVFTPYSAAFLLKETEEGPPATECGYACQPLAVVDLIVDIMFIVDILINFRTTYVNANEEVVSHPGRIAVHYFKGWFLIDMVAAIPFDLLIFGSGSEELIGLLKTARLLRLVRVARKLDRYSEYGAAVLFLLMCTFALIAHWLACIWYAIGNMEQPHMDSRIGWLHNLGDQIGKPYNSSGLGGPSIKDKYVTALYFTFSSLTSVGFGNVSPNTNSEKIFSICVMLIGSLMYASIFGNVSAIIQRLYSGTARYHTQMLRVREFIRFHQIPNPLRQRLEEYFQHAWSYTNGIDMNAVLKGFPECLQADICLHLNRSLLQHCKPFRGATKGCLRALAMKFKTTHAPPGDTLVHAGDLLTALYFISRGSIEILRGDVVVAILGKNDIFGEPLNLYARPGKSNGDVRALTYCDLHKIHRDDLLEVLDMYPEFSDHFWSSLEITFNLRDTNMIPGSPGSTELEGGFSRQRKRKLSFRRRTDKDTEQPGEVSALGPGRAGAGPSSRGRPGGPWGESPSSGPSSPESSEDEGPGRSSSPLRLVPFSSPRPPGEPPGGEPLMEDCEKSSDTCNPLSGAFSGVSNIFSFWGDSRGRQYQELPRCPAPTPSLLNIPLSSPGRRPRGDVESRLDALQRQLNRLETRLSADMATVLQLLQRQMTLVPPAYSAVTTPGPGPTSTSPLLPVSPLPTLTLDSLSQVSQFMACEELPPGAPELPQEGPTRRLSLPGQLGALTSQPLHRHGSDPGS
As for `O=C(CN1C(=O)NC2(CCCC2)C1=O)OCc1cc(=O)n2cc(Br)ccc2n1`, the “hERG current change (%, negative = inhibition) at 10uM” value is on record as 0.0178%.

For `Cc1c(C(=O)N2CCC(C)CC2)cccc1[N+](=O)[O-]`, the “hERG current change (%, negative = inhibition) at 10uM” value came out at 26.1%.

As to `CC(C)N(C(=O)/C=C/c1cccc([N+](=O)[O-])c1)C(C)C`, the “hERG current change (%, negative = inhibition) at 10uM” value was found to be -13.8%.

As to `COC(=O)c1ccccc1NC(=O)c1cc2n(n1)C(C(F)F)CC(C(F)F)N2` (centres unmarked), the “hERG current change (%, negative = inhibition) at 10uM” value is given as 14%.

As for `Cl.O=C(c1cc2ccccc2o1)N1CCN(Cc2ccccc2)CC1`, the “hERG current change (%, negative = inhibition) at 10uM” value worked out at -32.6%.

In the case of `Nc1ccc(C(=O)N2CCN(S(=O)(=O)c3ccc(Br)cc3)CC2)cc1[N+](=O)[O-]`, the “hERG current change (%, negative = inhibition) at 10uM” value was determined as -26.9%.

Regarding `CCCOC(=O)C[N+](C)(C)CCOC1CC2CCC1(C)C2(C)C.[Br-]` (centres unmarked), the “hERG current change (%, negative = inhibition) at 10uM” value was 13%.

In the case of `c1ccc2oc(-c3[nH]ncc3CN3CCSCC3)cc2c1`, the “hERG current change (%, negative = inhibition) at 10uM” value amounted to -5.92%.

In the case of `C/C(Cn1nc([N+](=O)[O-])cc1C)=N\NC(=O)COc1c(Cl)cc(Cl)cc1Cl`, the “hERG current change (%, negative = inhibition) at 10uM” value is -68%.

With `O=C(Nc1ccccc1N1CCCCC1)c1ccccc1F`, the “hERG current change (%, negative = inhibition) at 10uM” value is given as -14.5%.

Turning to `CCn1c(CSc2nc3ccccc3s2)nnc1SCC(=O)c1ccc2c(c1)OCCO2`, the “hERG current change (%, negative = inhibition) at 10uM” value amounted to -10.5%.

For `O=S(=O)(NCc1ccco1)c1cccc2cccnc12`, the “hERG current change (%, negative = inhibition) at 10uM” value worked out at -22.3%.

`O=C(CSc1ncccn1)N/N=C/c1ccccc1[N+](=O)[O-]`: the “hERG current change (%, negative = inhibition) at 10uM” value turned out to be 11.3%.

For `O=C(c1ccc(Br)cc1)N1CCN(S(=O)(=O)c2ccccc2)CC1`, the “hERG current change (%, negative = inhibition) at 10uM” value is reported as -38.5%.

With `Cc1ccc(NC(=O)c2ccccc2NS(=O)(=O)c2ccc(Cl)s2)cc1S(=O)(=O)N1CCOCC1`, the “hERG current change (%, negative = inhibition) at 10uM” value is recorded as 0.321%.

For `CCOc1ccccc1CN1CCC(Oc2cccc(C(=O)NCCOC)c2)CC1`, the “hERG current change (%, negative = inhibition) at 10uM” value is -30.8%.

On to `N#Cc1ccc(OCCN2C(=O)NC3(CCSC3)C2=O)cc1` (centres unmarked), for which the “hERG current change (%, negative = inhibition) at 10uM” value is listed as -57.2%.

Consider `CCOc1ccc(CN2CCN(C3CCC3)CC2CCO)cc1` (centres unmarked), for which the “hERG current change (%, negative = inhibition) at 10uM” value is -19.2%.

As to `Cc1ccc(OCC(=O)N(C)CC(=O)Nc2ccc(F)cc2)c([N+](=O)[O-])n1`, the “hERG current change (%, negative = inhibition) at 10uM” value is -24.2%.

In the case of `CC1(C)CC(=O)/C(=C(/O)Cc2ccccc2)C(=NCCc2ccccc2)C1`, the “hERG current change (%, negative = inhibition) at 10uM” value is recorded as -45.2%.

`COc1ccc(N=C2SC(C(=O)N3CCN(c4ccc([N+](=O)[O-])cc4)CC3)CC(=O)N2C)cc1` (centres unmarked): the “hERG current change (%, negative = inhibition) at 10uM” value was -68.2%.

For the compound `COc1ccc(CN2CCN(C(=O)c3ccco3)CC2)cc1OCc1ccccc1`, the “hERG current change (%, negative = inhibition) at 10uM” value was -51.2%.

For the compound `COc1ccc(N2CCCC2)c(NC(=O)c2ccc([N+](=O)[O-])o2)c1`, the “hERG current change (%, negative = inhibition) at 10uM” value came to 14%.

With `CC(=O)Nc1nnc(CCS(=O)(=O)c2ccc(C)c(C)c2)s1`, the “hERG current change (%, negative = inhibition) at 10uM” value was 8.73%.

For `Cc1cccc(-n2cc(CN3CCN(Cc4nccn4C)CC3)c(-c3cccc(F)c3)n2)c1`, the “hERG current change (%, negative = inhibition) at 10uM” value was 2.98%.

As to `CC(Nc1ccccc1)c1cccnc1` (centres unmarked), the “hERG current change (%, negative = inhibition) at 10uM” value was -49.1%.

Turning to `CCOc1ccc(N(CC(=O)NC(C)(C)C)C(=O)c2ccco2)cc1`, the “hERG current change (%, negative = inhibition) at 10uM” value is -1.84%.

Consider `CC(NC(=O)c1ccc(OC2CCN(Cc3ccccn3)CC2)cc1)c1nccs1` (centres unmarked), for which the “hERG current change (%, negative = inhibition) at 10uM” value is listed as -10.3%.

For the compound `COc1ccc(/C=C/C(=O)NC(C)(C)C)cc1S(=O)(=O)N1CCOCC1`, the “hERG current change (%, negative = inhibition) at 10uM” value was -15.2%.

On to `CCN(CC)CCn1c(SCC(=O)Nc2ccc(F)cc2)nc2c(sc3ccccc32)c1=O.Cl`, for which the “hERG current change (%, negative = inhibition) at 10uM” value is listed as -14.9%.

Consider `Cc1ccc(NC(=O)CSc2nnc([C@H](C)NC(=O)OC(C)(C)C)o2)c(C)c1`, for which the “hERG current change (%, negative = inhibition) at 10uM” value is on record as -6.67%.

For the compound `CC1CCN(c2oc(-c3ccco3)nc2S(=O)(=O)c2ccccc2)CC1`, the “hERG current change (%, negative = inhibition) at 10uM” value is reported as -6.14%.

Regarding `Br.CCCCn1c(=N)n(CC(=O)C(C)(C)C)c2ccccc21`, the “hERG current change (%, negative = inhibition) at 10uM” value is recorded as -55%.

As to `CNC(=O)CSc1nc2nn(-c3ccccc3)c(=O)c-2c2n1CCCCC2`, the “hERG current change (%, negative = inhibition) at 10uM” value is recorded as -37.2%.

As for `Cn1c(N)c(C(=O)COC(=O)c2ccc([N+](=O)[O-])o2)c(=O)n(C)c1=O`, the “hERG current change (%, negative = inhibition) at 10uM” value is given as -34.6%.

With `O=C(CN(Cc1ccco1)C(=O)c1cc(=O)[nH]c2ccccc12)Nc1ccccc1C(F)(F)F`, the “hERG current change (%, negative = inhibition) at 10uM” value turned out to be -12%.

`COc1ccc2[nH]c(=O)c(-c3nnn(-c4ccccc4)n3)cc2c1`: the “hERG current change (%, negative = inhibition) at 10uM” value amounted to -1.01%.

For the compound `Cc1ccccc1CN(c1ccc(C(=O)Nc2cccnc2)cc1)S(C)(=O)=O`, the “hERG current change (%, negative = inhibition) at 10uM” value is reported as -9.59%.

`CC(=O)N1CCN(C(=O)c2ccc(-c3cccc(C(F)(F)F)c3)o2)CC1`: the “hERG current change (%, negative = inhibition) at 10uM” value is -53.5%.

Regarding `CCOc1ccccc1NC(=O)COC(=O)CSc1ccc(Cl)cc1`, the “hERG current change (%, negative = inhibition) at 10uM” value was 21.2%.

For `CCOc1ccc(N2C(=O)CC(NCCc3c[nH]c4ccccc34)C2=O)cc1` (centres unmarked), the “hERG current change (%, negative = inhibition) at 10uM” value is reported as 1.45%.

For the origin of these results see paper PMC4336329 (PLoS ONE, 2015).
